Sampled rows, rich in hits. Any-hit rate of the full collection: about 11%.
IMPase cell inh = IMPase inhibition in cells; P97697; CHO-M1 cells, IP1 accumulation, HTRF TR-FRET ratio; inhibition (IP1 accumulation), % at 46.1 µM; 120,000 tested, under 10 active; AID 901; active = well fitted curve in the direction sought with a large enough effect in the signal ratio, not every such curve was filed as active; inconclusive = small, poorly fitted or top-dose-only effect, or a change in a side signal; inactive = no such curve, though single readings can be large or run the other way; the % refers to the signal ratio;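 note: cells stimulated with carbachol in lithium chloride buffer; higher means more IMPase inhibition seen as more IP1 and lower FRET ratio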
Target sequence (P97697 whole entry, looked up): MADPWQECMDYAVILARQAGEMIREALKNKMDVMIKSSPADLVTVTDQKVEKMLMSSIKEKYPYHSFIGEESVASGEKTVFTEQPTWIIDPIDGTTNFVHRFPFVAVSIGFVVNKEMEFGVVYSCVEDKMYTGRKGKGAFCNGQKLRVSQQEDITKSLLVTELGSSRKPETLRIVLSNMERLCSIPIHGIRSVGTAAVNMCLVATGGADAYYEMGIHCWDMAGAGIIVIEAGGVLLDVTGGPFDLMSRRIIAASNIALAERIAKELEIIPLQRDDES
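The IP-One HTRF competitive assay in carbachol-stimulated CHO-M1 cells quantifies cellular IP1. Compounds spanned up to 46 uM final, and activity is expressed as AC50 from concentration-response fits of the ratio and donor data.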
IMPase Li cell = IMPase inhibition in cells with lithium potentiation. CHO-M1 cells, IP1 TR-FRET (IP-One), carbachol + lithium. Potency, µM (series often up to 59.4 µM), most hits filed as inhibitors. 210,000 tested, 0.35% active. AID 1457; active = well fitted inhibition curve with a large enough effect; inconclusive = small, poorly fitted or top-dose-only effect; inactive = no such curve, though single readings can be large or run the other way;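 note: IP1 builds up when IMPase is blocked and the TR-FRET signal falls; nearly all actives have a fitted effect of over 50% in size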
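Readout is a homogeneous TR-FRET IP1 immunoassay (Ex 320, Em 665 and 620), where raised cytosolic IP1 lowers signal. Cells were CHO-M1 treated 30 min at 37C with test compounds plus a little lithium; AC50 values came from Hill-equation fitting.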
HPGD inh = HPGD (human) dehydrogenase inhibition | P15428 | purified HPGD, NADH fluorescence kinetic, PGE2 substrate | Potency, µM, most hits filed as inhibitors | 150,000 tested, 4.3% active | AID 894
Target sequence (P15428 whole entry, looked up): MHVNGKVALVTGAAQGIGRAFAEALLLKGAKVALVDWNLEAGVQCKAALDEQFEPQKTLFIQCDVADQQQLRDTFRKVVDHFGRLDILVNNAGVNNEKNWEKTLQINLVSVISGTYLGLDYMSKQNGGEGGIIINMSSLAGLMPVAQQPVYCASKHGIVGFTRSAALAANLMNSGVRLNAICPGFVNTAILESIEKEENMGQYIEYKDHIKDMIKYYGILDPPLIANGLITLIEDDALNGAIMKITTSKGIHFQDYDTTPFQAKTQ
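20 nM HPGD preincubated 15 min at room temperature with compound in 50 mM Tris-HCl pH 8, 0.01% Tween 20. Started with 1 mM NAD+ and 30 uM prostaglandin E2; NADH fluorescence (360/450 nm) read 5 times over 30-s intervals, last minus first.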
ALDH1A1 block = ALDH1A1 (human) enzyme inhibition; Purified ALDH1A1, NADH fluorescence, propionaldehyde substrate; Potency, µM (doses to about 75.3 µM), hits mostly inhibitors; 220,000 tested, 7.3% active; AID 1030
PNC assembly inh = blocks assembly of the perinucleolar compartment; PC3M PTB-GFP, PNC prevalence imaging, 16 h; active compounds read low; activity change (PNC), negative = inhibition, % at 10 µM; AID 2417; 140,000 tested, 3.1% active;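 active = readout at or below -70, meaning at least 70% loss of cells showing the perinucleolar compartment, a nuclear body marking cancer cells; inconclusive = readout between -30 and a set limit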
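Read-out is percentage of cells bearing a perinucleolar compartment, from automated 20x imaging of fixed, Hoechst-stained PC3M PTB-GFP cells. Cells were seeded 4 h, then exposed 16 h to compound (23 nl of library stock) in duplicate plates.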
Of the large screens only hits and unclear results are named; the others gave an inactive call; ! = a repeat was not active. Unless noted, calls come from the whole dose curve; as a rule, active = well fitted inhibition curve with a large enough effect (not every such curve was filed as active); inconclusive = small, poorly fitted or top-dose-only effect, or another doubt; inactive = no such curve, though single readings can be large or run the other way.

Cc1ccc(O)c(C(=O)c2cnc3c(c2)COc2ccc(C)cc2-3)c1	HPGD inh 17.8µM, PNC assembly inh inconclusive
CC(=O)Nc1cccc(NC(=O)c2ccc(Br)cc2)c1	none (no result: IMPase cell inh, HPGD inh, PNC assembly inh)
Cc1cccc(NC(=O)C2CCCN(S(=O)(=O)c3c(C)[nH]c(=O)[nH]c3=O)C2)c1C (configuration not stated)	none (no result: IMPase Li cell, HPGD inh, ALDH1A1 block, PNC assembly inh)
CCOC(=O)C1=CC(OC(CC)CC)C(NC(C)=O)C(N)C1 (configuration not stated)	none (no result: IMPase cell inh, PNC assembly inh)
NC(=O)COC(=O)c1ccccc1SCC(=O)NC1CCCCCC1	ALDH1A1 block 28µM (no result: IMPase cell inh, HPGD inh, PNC assembly inh)
CCN(CC)CC[n+]1ccc2c(C)c3[nH]c4ccc(O)cc4c3c(C)c2c1	HPGD inh inconclusive (no result: IMPase cell inh, PNC assembly inh)
O=C(O)c1ccc(NC2CC(=O)N(Cc3ccccc3)C2=O)cc1 (configuration not stated)	ALDH1A1 block inconclusive (no result: IMPase cell inh, HPGD inh, PNC assembly inh)
Cc1ccc(S(=O)(=O)/N=C(/Nc2ccc3[nH]c(=O)[nH]c3c2)c2ccc(F)cc2)cc1	ALDH1A1 block 8.9µM (no result: IMPase cell inh, HPGD inh, PNC assembly inh)
OCC1(Cc2ccccc2)CCCN(Cc2ccn[nH]2)C1 (configuration not stated)	none (no result: IMPase cell inh, HPGD inh, PNC assembly inh)
O=C(CN1C(=O)NC2(CCSC2)C1=O)NCc1ccccc1 (configuration not stated)	none (no result: IMPase cell inh, HPGD inh, PNC assembly inh)
Cc1ccc(-n2c([O-])nc(-[n+]3ccccc3)c2C=O)cc1	ALDH1A1 block 8.9µM
CC1COc2ccccc2N1C(=O)c1ccc(Cl)nc1 (configuration not stated)	none (no result: IMPase cell inh, HPGD inh, PNC assembly inh)
COc1cc([C@@H]2c3cc4c(cc3[C@@H](O[C@@H]3O[C@H]5CO[C@@H](C)O[C@@H]5[C@@H](O)[C@H]3O)[C@@H]3COC(=O)[C@@H]23)OCO4)cc(OC)c1O	none (no result: PNC assembly inh)
COCCCN1C(=O)C(=O)/C(=C(/O)c2ccc(OC(C)C)cc2)C1c1cccnc1 (configuration not stated)	IMPase Li cell 11µM
O=C(OCC(=O)N1CCN(C(=O)c2ccco2)CC1)c1cc(-c2ccccc2)nc2ccccc12	HPGD inh inconclusive, ALDH1A1 block inconclusive
C[N+]1(NCC[N@@+]2(C)CCc3ccccc3C2)CCCCC1	none (no result: IMPase cell inh, PNC assembly inh)
CCC(C)NC(=O)c1ccc(CSc2nc3ccncc3n2Cc2ccc(F)cc2)cc1 (configuration not stated)	HPGD inh inconclusive (no result: IMPase cell inh)
S=C(Nc1ccc(Nc2ccccc2)cc1)N1CCN(c2ncccn2)CC1	ALDH1A1 block 12.6µM (no result: IMPase cell inh, HPGD inh, PNC assembly inh)
COc1cccc(-n2c(SCC(=O)NC3CCCC3)nnc2-c2ccco2)c1	HPGD inh inconclusive, ALDH1A1 block inconclusive, PNC assembly inh inconclusive
Cc1c(C#N)c(NC(=O)CCl)n(Cc2cccs2)c1C	ALDH1A1 block inconclusive (no result: IMPase cell inh, HPGD inh, PNC assembly inh)
Cc1ccc(NC(=O)CCCc2ccccc2)nc1	none (no result: IMPase cell inh, HPGD inh, PNC assembly inh)
Cc1ccc(NC(=S)N/N=C2\CCCCC2C)cc1 (configuration not stated)	ALDH1A1 block inconclusive (no result: IMPase cell inh, HPGD inh, PNC assembly inh)
COc1ccc(C(=O)OCc2cc3cccc(C)c3[nH]c2=O)cc1	IMPase Li cell 10µM, ALDH1A1 block inconclusive
Nc1ncnc2c1ncn2C1OC(CO)C(O)C1O (configuration not stated)	none (no result: IMPase cell inh, PNC assembly inh)
O=C(c1ccccc1)c1ccccc1	ALDH1A1 block 25µM! (no result: IMPase cell inh, PNC assembly inh)
COc1ccc(-c2nc3cc(C(C)C)ccc3o2)cc1NC(=O)c1ccc(C)c(Cl)c1	none (no result: IMPase Li cell, HPGD inh, ALDH1A1 block, PNC assembly inh)
COc1ccc(CCN2C(=O)C(O)=C(C(=O)c3ccco3)C2c2cccs2)cc1OC (configuration not stated)	IMPase cell inh inconclusive, IMPase Li cell 6.3µM, ALDH1A1 block 7.9µM
CCC(=O)O[C@H]1C(O[C@@H]2C(C)[C@H](O[C@H]3C[C@@](C)(OC)C(O)C(C)O3)C(C)C(=O)OC(CC)[C@@](C)(O)C(O)[C@H](C)C(=O)C(C)C[C@]2(C)O)OC(C)CC1N(C)C (some centres not stated)	HPGD inh inconclusive (no result: IMPase cell inh, PNC assembly inh)
S=C(c1ccc(-c2ccccc2Cl)o1)N1CCCCC1	HPGD inh 28µM, ALDH1A1 block inconclusive (no result: IMPase cell inh)
CCn1cc(SCC(=O)N2CCOCC2)c2ccccc21	PNC assembly inh inconclusive
CC1CN(C2CCN(C(=O)c3ccccc3Cl)CC2)CC(C)O1 (configuration not stated)	ALDH1A1 block inconclusive, PNC assembly inh inconclusive
O=C(Nc1ncnc2sc3c(c12)CCCCC3)c1ccco1	HPGD inh inconclusive, PNC assembly inh -124
O=C(Nc1ccccc1)c1ccc(=O)n(Cc2ccc(F)c(F)c2)c1	none (no result: IMPase cell inh, HPGD inh, PNC assembly inh)
O=[N+]([O-])c1ccc(N2CCCCCC2)c([N+](=O)[O-])c1	none
CC(C)C(=O)N1CCN(c2ccc([N+](=O)[O-])cc2Cl)CC1	ALDH1A1 block 14µM (no result: IMPase cell inh)
N#CC1=C(N)N(c2ccc(Cl)c(Cl)c2)C(=O)C1	ALDH1A1 block 28µM (no result: IMPase cell inh, HPGD inh, PNC assembly inh)
CN(C)CC[C@@H](C(=O)C(C)(C)C)c1ccccn1	none (no result: IMPase cell inh, PNC assembly inh)
